Results on 38 compounds are retold here after the supplement of paper PMC9446081.

Each structure is given as a SMILES string. Among all 39,000 compounds or so, about 220 (0.56%) showed activity. The entries come from a sample that favours actives as a whole. A number with no mark means an inactive call.
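Also: Wild-type cells incubated without shaking, value is the mean of two biological replicates.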

The subject of this assay is Escherichia coli K-12 BW25113. Nature of the assay: relative growth (OD600 normalised to plate interquartile mean) (fraction); higher = less growth inhibition, active = 0.2 or less. The note with it: 50 µM; LB; incubation time: overnight (16-24 h).
Regarding `CCCC[C@@H](O)c1ccccc1`, the relative growth was 0.992. The figure for `CC(C)(C)OC(=O)N1CCC(N)CC1` is 0.98; for `C[C@H](CO)N1C[C@H](C)[C@@H](CN(C)C(=O)CN(C)C)Oc2ncc(-c3ccc(C(=O)N(C)C)cc3)cc2C1=O` it is 0.975; for `C[C@@H]1CCCCO[C@@H](CN(C)C(=O)C2CCCCC2)[C@H](C)CN([C@@H](C)CO)C(=O)c2cc(NS(=O)(=O)c3ccccc3)ccc2O1` it is 1.02. Then `COCCNC(=O)C[C@@H]1C[C@@H]2c3cc(NS(C)(=O)=O)ccc3O[C@@H]2[C@H](CO)O1`, with 1.

Take `C[C@@H]1CN([C@H](C)CO)C(=O)Cc2cc(NC(=O)CCN3CCOCC3)ccc2O[C@H]1CN(C)Cc1ccc(C(=O)O)cc1`: the relative growth was 1.03. Then `COc1ccc(C(=O)Nc2ccc3c(c2)C(=O)N(C)[C@@H]2CC[C@H](CC(=O)NCC4CC4)O[C@@H]2CO3)cc1`, with 0.982; and `Nc1nc(C(=CCC(=O)O)C(=O)NC2C(=O)N3C(C(=O)O)=CCSC23)cs1` (stereo not drawn), with 0.0485 (active). As to `O=c1[nH]cc(N2CCCCC2)c(=O)[nH]1`, the relative growth was 1. As to `C[C@@H]1CN([C@@H](C)CO)C(=O)c2cc(NS(=O)(=O)c3ccc(F)cc3)ccc2O[C@@H](C)CCCCO[C@H]1CN(C)Cc1ccccc1`, the relative growth was 0.979. On to `C[C@@H]1CN([C@H](C)CO)C(=O)c2cc(NC(=O)c3ccncc3)ccc2O[C@@H](C)CCCCO[C@H]1CN(C)Cc1ccc(C(F)(F)F)cc1`, for which the relative growth was 1. For `Cc1cn([C@H]2C[C@H](N=[N+]=[N-])[C@@H](CO)O2)c(=O)[nH]c1=O`, the relative growth was 0.048 (active). Then `CCC(=O)O[C@H]1[C@H](O[C@@H]2[C@@H](C)[C@H](O[C@H]3C[C@@](C)(OC)[C@@H](O)[C@H](C)O3)[C@@H](C)C(=O)O[C@H](CC)[C@@](C)(O)[C@H](O)[C@@H](C)C(=O)[C@H](C)C[C@@]2(C)O)O[C@H](C)C[C@@H]1N(C)C`, with 0.947; and `C[C@@H]1CN([C@@H](C)CO)C(=O)c2cccc(NC(=O)Nc3ccc(F)cc3)c2O[C@H]1CN(C)S(=O)(=O)c1cn(C)cn1`, with 0.984. With `CC(=O)O`, the relative growth was 1.01. With `CC(C)NC(=O)Nc1ccc2c(c1)C(=O)N([C@H](C)CO)C[C@H](C)[C@@H](CN(C)C(=O)C1CCCCC1)OCCCC[C@@H](C)O2`, the relative growth is 0.984. The figure for `O=C(C[C@@H]1CC[C@@H](NS(=O)(=O)c2ccc(F)cc2)[C@@H](CO)O1)N1CCC(Cc2ccccc2)CC1` is 0.987; for `Cc1cn([C@H]2C[C@H](O)[C@@H](CO)O2)c(=O)[nH]c1=O` it is 1.03; for `COc1ccc(S(=O)(=O)N(C)C[C@@H]2Oc3ncc(C#Cc4ccc(OC)c(OC)c4)cc3C(=O)N([C@H](C)CO)C[C@@H]2C)cc1` it is 0.91. Then `CCCCNc1ccccc1`, with 0.996. Take `COC1(NC(=O)C2SC(=C(C(N)=O)C(=O)O)S2)C(=O)N2C(C(=O)O)=C(CSc3nnnn3C)CSC21` (stereo not drawn): the relative growth was 0.0448 (active).

With `O=C(NCCCN1CCOCC1)[C@H]1N[C@H]2c3ccc(C4=CCCCC4)c(=O)n3C[C@H]2[C@@H]1CO`, the relative growth was 0.98. The figure for `C[C@H](CO)N1C[C@H](C)[C@@H](CN(C)S(=O)(=O)c2ccccc2)OCCCC[C@H](C)Oc2ccc(NS(=O)(=O)c3cn(C)cn3)cc2C1=O` is 0.993; for `CS(=O)(=O)c1ccc(C(O)C(CO)NC(=O)C(Cl)Cl)cc1` (stereo not drawn) it is 0.375; for `C[C@@H]1CCCCO[C@@H](CN(C)S(=O)(=O)c2ccccc2)[C@@H](C)CN([C@H](C)CO)C(=O)c2cc(NC(=O)C3CCCCC3)ccc2O1` it is 1.01. With `COc1ccc(S(=O)(=O)N(C)C[C@@H]2OCCCC[C@@H](C)Oc3ccc(NC(=O)CCC(F)(F)F)cc3C(=O)N([C@H](C)CO)C[C@@H]2C)cc1`, the relative growth was 1.01. For `CC(C)(C)c1cc2[nH]c(N)nc(=N)n2n1`, the relative growth was 1.01. For `CC1CN(c2c(F)c(F)c3c(=O)c(C(=O)O)cn(C4CC4)c3c2F)CC(C)N1` (stereo not drawn), the relative growth is 0.0486 (active). As to `CN(C)C1C(O)=C(C(N)=O)C(=O)C2(O)C(O)=C3C(=O)c4c(O)cccc4C(C)(O)C3CC12.Cl` (stereo not drawn), the relative growth is 0.056 (active). Consider `CC1=C(C(=O)O)N2C(=O)C(NC(=O)C(N)c3ccccc3)C2SC1` (stereo not drawn), for which the relative growth is 1.03. Take `O=C(CN1CCNCC1)c1ccc(F)cc1`: the relative growth is 1. The figure for `COc1ccc(-c2c(C)oc3ccc(Cl)cc23)cc1` is 0.992; for `CCOC(=O)[C@@H](C)n1ncn2cccc2c1=O` it is 1.01. Then `NC(=O)c1cc(S(N)(=O)=O)ccc1Cl`, with 0.993; and `CO[C@H]1/C=C\O[C@@]2(C)Oc3c(C)c(O)c4c(c3C2=O)[C@]2(C=C(NC(=O)/C(C)=C\C=C/[C@@H](C)[C@@H](O)[C@@H](C)[C@@H](O)[C@@H](C)[C@@H](OC(C)=O)[C@@H]1C)C4=O)OCC(=O)O2`, with 0.905; and `Cc1noc(C)c1NC(=O)Nc1cccc2c1O[C@@H](CN(C)Cc1ccc(-c3ccccc3)cc1)[C@H](C)CN([C@@H](C)CO)C2=O`, with 1.01. `CN(C)C1C(O)=C(C(N)=O)C(=O)C2(O)C(O)=C3C(=O)c4c(O)ccc(Cl)c4C(O)C3CC12.Cl` (stereo not drawn): the relative growth is 0.0565 (active). In the case of `C=CC1=C(C(=O)O)N2C(=O)[C@@H](NC(=O)/C(=N/O)c3csc(N)n3)[C@H]2SC1`, the relative growth is 0.0336 (active).
